# Laboratory results reported in PubChem BioAssay (EPA / NIEHS).
# Where “and” joins values, the source holds several entries; their conditions need not be identical. Identical values can stand only once. Results filed as inconclusive are left out. A structure can be active in one record and inactive in another. Calls of active or inactive are those of the source. Rule for the calls: active = hit-call score of the fitted dose curve at least 0.9, where 1 is the maximum; inconclusive = response in the unintended direction; inactive = score below 0.9.
# Legend:
# [1] = target: rat Neonicotinoid receptor (NNR), Chrna7 (gene 25302) (UniProt Q05941); assay: NVS_LGIC_rNNR_BungSens: NovaScreen (NVS) Ligand-Gated Ion Channel Assay for rat Neonicotinoid receptor (NNR) (AID 2283315)
# Procedure, shortened: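 Rat cortical membrane preparation incubated 2.5 h with tritiated or iodinated radioligand and test chemical. Bound radioactivity was filtered and counted by scintillation, and displacement was analysed against DMSO.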
# [2] = target: rat Neurokinin-1 Receptor (NK1), Tacr1 (gene 24807) (UniProt P14600); assay: NVS_GPCR_rNK1: NovaScreen (NVS) G Protein-Coupled Receptor Assay for rat Neurokinin-1 Receptor (NK1) (AID 2283309)
# Procedure, shortened: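 Competitive radioligand binding to NK1 in rat submaxillary membranes, 1 h incubation, filtration and scintillation read-out. Compounds first screened at 25 uM in duplicate, then concentration-response for actives; signal loss relative to DMSO.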
# [3] = target: human Opioid Receptor Mu (Opiate Mu), OPRM1 (gene 4988) (UniProt P35372); assay: NVS_GPCR_hOpiate_mu: NovaScreen (NVS) G Protein-Coupled Receptor Assay for human Opioid Receptor Mu (Opiate Mu) (AID 2283290);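 note: hits lower bound tracer signal versus DMSO meaning displacement of the ligand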
# Procedure, shortened: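 Radioligand displacement binding on membranes from CHO cells expressing the receptor, 2.5 h after dosing, filter-based scintillation counting; loss of signal vs DMSO baseline. Screened in duplicate at 25 uM, actives then run in concentration series.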
# [4] = target: mouse Cholecystokinin, CCK2 Receptor (CCKB), Cckbr (gene 12426) (UniProt P56481); assay: NVS_GPCR_mCKKBCentral: NovaScreen (NVS) G Protein-Coupled Receptor Assay for mouse Cholecystokinin, CCK2 Receptor (CCKB) (AID 2283293)
# Procedure, shortened: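 Mouse forebrain membrane preparation incubated 2 h with chemical and radioligand; bound radioactivity counted after filtration. Single-concentration duplicate screen at 25 uM, then concentration series to 50 uM max for hits, DMSO as baseline.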
# [5] = target: guinea pig Serotonin, 5-Hydroxytryptamine Receptor 4 (5HT4), HTR4 (gene 100135548) (UniProt O70528); assay: NVS_GPCR_g5HT4: NovaScreen (NVS) G Protein-Coupled Receptor Assay for guinea pig Serotonin, 5-Hydroxytryptamine Receptor 4 (5HT4) (AID 2283294)
# Procedure, shortened: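 Compounds first screened in duplicate at 25 uM, actives followed up in concentration series. Binding measured as displacement of specific radioligand from guinea pig striatal membranes, 1 h, filter-based scintillation read-out versus DMSO baseline.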
# [6] = target: rat Adrenergic Receptor, Alpha 2 (Adra2), Non-selective Binding, Adra2a (gene 25083) (UniProt P22909); assay: NVS_GPCR_rAdra2_NonSelective: NovaScreen (NVS) G Protein-Coupled Receptor Assay for rat Adrenergic Receptor, Alpha 2 (Adra2), Non-selective Binding (AID 2283299)
# Procedure, shortened: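 Filter-based scintillation counting of radioligand binding to rat cortical membrane receptors, measured 1.25 hours post-dosing; loss of signal versus DMSO indicates displacement. Initial single-concentration duplicate at 25 uM, then concentration series.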
# [7] = target: Adra2b (gene 24174) (UniProt P19328); assay: NVS_GPCR_rmAdra2B: NovaScreen (NVS) G Protein-Coupled Receptor Assay for hybird cells Adrenergic, Alpha 2B Receptor (Adra2B) (AID 2283306)
# Procedure, shortened: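 Compounds screened first at 25 uM in duplicate, with actives followed up in concentration-response; specific radioligand displacement from hybrid neuroglioma/blastoma cell membrane preparations measured by filter scintillation counting after 1 h, normalized to DMSO.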
# [8] = target: rat Opioid Receptor, Non-selective Sodium (Na+) Binding, Oprm1 (gene 25601) (UniProt P33535); assay: NVS_GPCR_rOpiate_NonSelectiveNa: NovaScreen (NVS) G Protein-Coupled Receptor Assay for rat Opioid Receptor, Non-selective Sodium (Na+) Binding (AID 2283311)
# Procedure, shortened: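 Filtration radioligand binding on rat forebrain membrane preparations, read 1.5 h after dosing. Single-concentration 25 µM primary screen in duplicate, followed by singleton concentration series to 50 µM max for actives; DMSO baseline.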
# [9] = target: rat Opioid Receptor, Non-selective Binding, Oprm1 (gene 25601) (UniProt P33535); assay: NVS_GPCR_rOpiate_NonSelective: NovaScreen (NVS) G Protein-Coupled Receptor Assay for rat Opioid Receptor, Non-selective Binding (AID 2283318)
# Procedure, shortened: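 Filter-based radioligand displacement using rat forebrain membrane preparations, measured 1.5 h post-dosing. Single-concentration duplicate screen at 25 uM, follow-up in concentration series; activity taken as signal loss relative to DMSO.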
# [10] = NVS_IC_rCaDHPRCh_L: NovaScreen (NVS) Ion Channel Assay for rat Calcium Channel, Type L, Dihydropyridine Site (CaDHPRCh_L) (AID 2283320)
# Procedure, shortened: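 Rat cortex membrane preparation; dihydropyridine-site radioligand displacement read 1 h post-dose by filtration and scintillation. Primary single-point screen 25 uM in duplicate, then concentration series to 50 uM maximum; DMSO as negative control.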
# [11] = target: guinea pig Bradykinin Receptor B2 (BK2), BDKRB2 (gene 100135486) (UniProt O70526); assay: NVS_GPCR_gBK2: NovaScreen (NVS) G Protein-Coupled Receptor Assay for guinea pig Bradykinin Receptor B2 (BK2) (AID 2283292)
# Procedure, shortened: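 Guinea pig ileum membrane preparation incubated 1 h with radioligand and test chemical; bound counts measured after filtration. Primary duplicate screening at 25 uM, then singleton concentration series with a 50 uM top dose; DMSO as baseline.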
# [12] = target: rat Neurokinin-3 Receptor (NK3), Tacr3 (gene 24808) (UniProt P16177); assay: NVS_GPCR_rNK3: NovaScreen (NVS) G Protein-Coupled Receptor Assay for rat Neurokinin-3 Receptor (NK3) (AID 2283310)
# Procedure, shortened: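 Filter-based radioligand displacement on rat cortex membrane preparations, read by scintillation 2 h post-dose. Chemicals first tested in duplicate at 25 uM; actives followed up in concentration series with a 50 uM maximum.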
# [13] = target: rat Somatostatin Receptor (SST), Sstr1 (gene 25033) (UniProt P28646); assay: NVS_GPCR_rSST: NovaScreen (NVS) G Protein-Coupled Receptor Assay for rat Somatostatin Receptor (SST) (AID 2283314)
# Procedure, shortened: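 Single-concentration duplicate screen (25 uM), then concentration-response up to 50 uM for chemicals passing a threshold such as 30% inhibition. Membranes came from rat forebrain. Binding was measured 1 h post-dose by filter radiodetection and scintillation, relative to DMSO.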
# [14] = target: rat Vasopressin 1 Receptor (V1), Avpr1a (gene 25107) (UniProt P30560); assay: NVS_GPCR_rV1: NovaScreen (NVS) G Protein-Coupled Receptor Assay for rat Vasopressin 1 Receptor (V1) (AID 2283316)
# Procedure, shortened: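 Concentration-response up to 50 uM for chemicals passing a threshold such as 30% inhibition in an initial duplicate 25 uM screen. Displacement of radioligand from rat liver membranes measured after 1.5 h by filtration and scintillation.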
# [15] = system: NCBI gene 24521; assay: NVS_IC_rKATPCh: NovaScreen (NVS) Ion Channel Assay for rat Potassium Channel, ATP-Sensitive (KATPCh) (AID 2283319)
# Procedure, shortened: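 Primary duplicate screen at 25 uM, then singleton concentration series to 50 uM maximum, in a rat cortex membrane radioligand displacement assay. Binding measured by filtration and scintillation 2 h post-dose; DMSO baseline.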
# Sequence of guinea pig Bradykinin Receptor B2 (BK2), BDKRB2 (gene 100135486) (O70526 whole entry, looked up): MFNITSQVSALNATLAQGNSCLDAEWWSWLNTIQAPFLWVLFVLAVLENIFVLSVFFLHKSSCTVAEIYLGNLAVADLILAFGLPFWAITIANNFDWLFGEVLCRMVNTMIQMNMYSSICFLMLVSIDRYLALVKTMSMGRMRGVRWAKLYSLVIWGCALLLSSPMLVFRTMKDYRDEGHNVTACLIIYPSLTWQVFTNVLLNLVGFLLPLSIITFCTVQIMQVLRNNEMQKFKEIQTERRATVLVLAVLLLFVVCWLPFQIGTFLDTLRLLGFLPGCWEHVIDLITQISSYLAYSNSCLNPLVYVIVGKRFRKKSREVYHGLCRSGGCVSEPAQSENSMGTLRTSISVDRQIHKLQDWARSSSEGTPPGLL
# Sequence of mouse Cholecystokinin, CCK2 Receptor (CCKB), Cckbr (gene 12426) (P56481 whole entry, looked up): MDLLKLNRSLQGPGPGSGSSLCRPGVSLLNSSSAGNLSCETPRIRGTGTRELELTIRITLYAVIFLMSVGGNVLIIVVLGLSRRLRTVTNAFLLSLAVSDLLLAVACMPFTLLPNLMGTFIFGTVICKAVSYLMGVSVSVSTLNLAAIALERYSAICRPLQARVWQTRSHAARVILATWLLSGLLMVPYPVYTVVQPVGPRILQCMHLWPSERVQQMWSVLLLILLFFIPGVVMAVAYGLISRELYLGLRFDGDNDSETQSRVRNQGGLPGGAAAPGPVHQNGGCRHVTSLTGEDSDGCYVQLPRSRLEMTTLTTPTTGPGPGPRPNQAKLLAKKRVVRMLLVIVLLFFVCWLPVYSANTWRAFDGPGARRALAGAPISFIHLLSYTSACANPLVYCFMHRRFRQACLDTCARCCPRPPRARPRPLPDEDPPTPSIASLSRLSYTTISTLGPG
# Sequence of rat Adrenergic Receptor, Alpha 2 (Adra2), Non-selective Binding, Adra2a (gene 25083) (P22909 whole entry, looked up): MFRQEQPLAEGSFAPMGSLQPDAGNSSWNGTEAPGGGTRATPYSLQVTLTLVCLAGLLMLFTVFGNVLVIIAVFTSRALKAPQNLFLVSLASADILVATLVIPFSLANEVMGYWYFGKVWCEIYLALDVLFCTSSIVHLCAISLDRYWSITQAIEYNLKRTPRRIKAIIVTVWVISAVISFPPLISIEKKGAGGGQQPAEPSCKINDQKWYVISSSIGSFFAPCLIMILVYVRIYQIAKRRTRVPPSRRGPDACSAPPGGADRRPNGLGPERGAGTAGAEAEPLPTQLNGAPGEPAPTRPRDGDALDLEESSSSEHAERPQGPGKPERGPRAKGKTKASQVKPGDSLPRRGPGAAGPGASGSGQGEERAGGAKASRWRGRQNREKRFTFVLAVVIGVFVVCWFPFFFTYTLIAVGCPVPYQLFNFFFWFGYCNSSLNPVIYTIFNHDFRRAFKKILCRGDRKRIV
# Sequence of guinea pig Serotonin, 5-Hydroxytryptamine Receptor 4 (5HT4), HTR4 (gene 100135548) (O70528 whole entry, looked up): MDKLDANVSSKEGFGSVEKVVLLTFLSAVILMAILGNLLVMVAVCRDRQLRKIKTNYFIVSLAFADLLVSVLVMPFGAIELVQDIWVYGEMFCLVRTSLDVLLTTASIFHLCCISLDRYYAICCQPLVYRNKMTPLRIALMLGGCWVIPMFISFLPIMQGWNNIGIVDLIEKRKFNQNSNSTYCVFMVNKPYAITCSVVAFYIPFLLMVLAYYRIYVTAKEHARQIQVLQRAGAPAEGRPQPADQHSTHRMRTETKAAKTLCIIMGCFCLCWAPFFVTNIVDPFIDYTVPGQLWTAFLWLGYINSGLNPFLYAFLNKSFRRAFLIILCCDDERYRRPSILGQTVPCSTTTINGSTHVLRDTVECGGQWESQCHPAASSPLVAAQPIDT
# Sequence of rat Somatostatin Receptor (SST), Sstr1 (gene 25033) (P28646 whole entry, looked up): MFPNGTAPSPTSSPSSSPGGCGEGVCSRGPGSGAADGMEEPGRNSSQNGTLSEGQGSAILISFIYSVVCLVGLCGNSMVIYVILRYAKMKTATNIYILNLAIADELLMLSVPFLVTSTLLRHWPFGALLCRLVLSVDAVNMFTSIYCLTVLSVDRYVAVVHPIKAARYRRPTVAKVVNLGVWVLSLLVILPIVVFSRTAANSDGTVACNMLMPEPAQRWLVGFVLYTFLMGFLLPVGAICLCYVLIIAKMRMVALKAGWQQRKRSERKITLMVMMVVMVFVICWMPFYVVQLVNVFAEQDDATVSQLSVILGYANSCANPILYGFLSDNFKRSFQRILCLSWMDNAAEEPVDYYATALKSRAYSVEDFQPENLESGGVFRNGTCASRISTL
# Sequence of human Opioid Receptor Mu (Opiate Mu), OPRM1 (gene 4988) (P35372 whole entry, looked up): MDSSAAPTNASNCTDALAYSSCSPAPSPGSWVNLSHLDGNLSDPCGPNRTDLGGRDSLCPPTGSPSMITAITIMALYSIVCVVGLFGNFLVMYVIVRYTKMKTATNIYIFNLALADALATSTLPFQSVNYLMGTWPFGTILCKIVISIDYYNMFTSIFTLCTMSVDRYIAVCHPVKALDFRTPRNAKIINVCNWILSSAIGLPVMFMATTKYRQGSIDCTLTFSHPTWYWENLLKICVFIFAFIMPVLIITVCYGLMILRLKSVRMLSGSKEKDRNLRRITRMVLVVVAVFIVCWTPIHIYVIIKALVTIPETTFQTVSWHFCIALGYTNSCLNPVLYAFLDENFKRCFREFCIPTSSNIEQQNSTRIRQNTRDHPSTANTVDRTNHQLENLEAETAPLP
# Sequence of rat Opioid Receptor, Non-selective Sodium (Na+) Binding, Oprm1 (gene 25601) (P33535 whole entry, looked up): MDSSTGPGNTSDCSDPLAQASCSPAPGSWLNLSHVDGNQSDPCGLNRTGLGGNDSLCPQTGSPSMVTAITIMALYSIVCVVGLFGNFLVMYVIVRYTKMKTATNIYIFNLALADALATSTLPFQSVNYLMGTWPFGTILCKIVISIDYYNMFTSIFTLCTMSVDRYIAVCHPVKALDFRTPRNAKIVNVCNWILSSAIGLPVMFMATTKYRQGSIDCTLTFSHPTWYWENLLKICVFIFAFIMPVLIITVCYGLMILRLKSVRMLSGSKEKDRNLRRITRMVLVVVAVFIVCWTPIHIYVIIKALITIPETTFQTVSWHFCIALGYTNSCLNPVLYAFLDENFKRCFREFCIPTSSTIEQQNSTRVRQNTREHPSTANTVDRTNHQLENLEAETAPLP
# Sequence of rat Neonicotinoid receptor (NNR), Chrna7 (gene 25302) (Q05941 whole entry, looked up): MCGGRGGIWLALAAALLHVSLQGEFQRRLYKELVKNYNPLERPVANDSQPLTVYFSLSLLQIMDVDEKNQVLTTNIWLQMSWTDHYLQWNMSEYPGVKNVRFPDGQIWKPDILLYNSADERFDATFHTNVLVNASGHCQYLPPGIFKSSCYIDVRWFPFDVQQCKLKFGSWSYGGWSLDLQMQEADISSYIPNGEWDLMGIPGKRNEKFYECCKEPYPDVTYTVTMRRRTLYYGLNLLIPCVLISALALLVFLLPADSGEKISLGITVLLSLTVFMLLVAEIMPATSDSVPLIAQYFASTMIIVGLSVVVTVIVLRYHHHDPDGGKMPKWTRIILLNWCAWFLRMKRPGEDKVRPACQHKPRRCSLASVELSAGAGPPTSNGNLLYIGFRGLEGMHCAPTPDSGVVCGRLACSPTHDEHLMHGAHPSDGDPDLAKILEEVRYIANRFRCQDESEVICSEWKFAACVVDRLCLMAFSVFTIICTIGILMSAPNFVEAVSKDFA
# Sequence of rat Opioid Receptor, Non-selective Binding, Oprm1 (gene 25601) (P33535 whole entry, looked up): as the sequence (P33535 whole entry, looked up) above
# Sequence of rat Neurokinin-3 Receptor (NK3), Tacr3 (gene 24808) (P16177 whole entry, looked up): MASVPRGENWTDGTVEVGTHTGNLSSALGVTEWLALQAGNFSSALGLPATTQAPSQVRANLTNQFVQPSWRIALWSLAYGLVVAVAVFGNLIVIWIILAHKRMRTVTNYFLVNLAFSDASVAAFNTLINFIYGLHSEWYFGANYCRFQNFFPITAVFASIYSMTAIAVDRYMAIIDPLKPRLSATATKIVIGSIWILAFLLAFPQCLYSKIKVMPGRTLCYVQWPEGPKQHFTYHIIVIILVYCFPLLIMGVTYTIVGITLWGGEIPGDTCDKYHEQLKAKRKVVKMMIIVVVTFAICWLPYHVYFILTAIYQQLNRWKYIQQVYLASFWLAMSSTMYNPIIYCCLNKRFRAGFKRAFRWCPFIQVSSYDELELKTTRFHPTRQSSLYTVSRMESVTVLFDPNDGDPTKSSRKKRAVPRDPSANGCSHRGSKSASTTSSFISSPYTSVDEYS
# Sequence of rat Vasopressin 1 Receptor (V1), Avpr1a (gene 25107) (P30560 whole entry, looked up): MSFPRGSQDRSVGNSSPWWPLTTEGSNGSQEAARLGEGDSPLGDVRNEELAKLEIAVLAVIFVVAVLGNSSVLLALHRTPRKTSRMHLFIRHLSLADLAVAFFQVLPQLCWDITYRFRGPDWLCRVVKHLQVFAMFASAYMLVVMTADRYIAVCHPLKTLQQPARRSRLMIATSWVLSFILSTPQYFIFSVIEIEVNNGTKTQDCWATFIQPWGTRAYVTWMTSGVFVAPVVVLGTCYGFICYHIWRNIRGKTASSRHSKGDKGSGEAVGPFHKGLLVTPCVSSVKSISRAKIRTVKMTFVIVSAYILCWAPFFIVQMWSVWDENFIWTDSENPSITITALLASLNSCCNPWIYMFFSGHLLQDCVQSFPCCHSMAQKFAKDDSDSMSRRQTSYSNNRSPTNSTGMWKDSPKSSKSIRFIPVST
structure (smiles),measurement,setting,value
N[C@@H](Cc1cc(I)c(Oc2ccc(O)c(I)c2)c(I)c1)C(=O)O,outcome,[1],inactive
C#C[C@]1(O)CC[C@H]2[C@@H]3CCC4=CC(=O)CC[C@@H]4[C@H]3CC[C@@]21CC,outcome,[2],inactive
CC(C)(c1ccc(O)cc1)c1ccc(O)cc1,AC50,[3],15.3 µM (active) [middle of 4 runs]
same,outcome,[3],inactive
same,AC50,[4],31.2 µM (active) and 19.2 µM (active) and 16.3 µM (active)
same,AC50,[5],10.4 µM (active) and 24.2 µM (active) and 15.1 µM (active)
same,outcome,[6],inactive
same,outcome,[7],inactive
same,AC50,[8],25.4 µM (active) and 17 µM (active) and 20.5 µM (active)
same,outcome,[1],inactive
same,AC50,[9],25.4 µM (active) and 17.6 µM (active)
same,outcome,[10],inactive
S=C(S)NCCNC(=S)S.[Mn+2].[S-]C([S-])=NCCN=C([S-])[S-].[Zn+2],AC50,[3],154 nM (active) and 3.46 µM (active) and 9.37 µM (active)
same,outcome,[3],inactive
same,AC50,[11],9.72 µM (active) and 9.3 µM (active) and 26.6 µM (active)
same,AC50,[5],31.1 µM (active)
same,outcome,[5],inactive
same,AC50,[6],12.5 µM (active) and 15.4 µM (active)
same,outcome,[6],inactive
same,outcome,[12],inactive
same,outcome,[8],inactive
same,AC50,[13],1.49 µM (active)
same,outcome,[13],inactive
same,outcome,[14],inactive
c1ccc(Nc2ccccc2)cc1,outcome,[15],inactive
CCCCCOC(=O)COc1cc(N2C(=O)C3=C(CCCC3)C2=O)c(F)cc1Cl,outcome,[3],inactive
CC(C)(C)[C@@H](O)[C@@H](Cc1ccc(Cl)cc1)n1cncn1,outcome,[13],inactive
CN(C)C(=O)Nc1ccc(Cl)c(Cl)c1,outcome,[15],inactive
